Screening results (PubChem)
The list is not random: actives were taken first. Their share in the collection is about 4.8%.
S2 tox – Viability Counterscreen for Primary qHTS for Inhibitors of ATXN expression; S2 cells (HEK-293 line with an ATXN2-luciferase reporter) viability, CellTiter-Fluor protease fluorescence, 24 h; Potency, µM (doses to about 56.7 µM), actives largely listed as cytotoxic; 400,000 compounds, 0.49% hits; AID 651635, 2014; note: potency is the fitted concentration of half-maximal effect; nearly all actives have a fitted effect of over 40% in size
HepG2 viability – qHTS for Inhibitors of TGF-b: Cytotox Counterscreen. HepG2 CAGA-GFP viability, ATP luminescence, 18 h. Potency, µM (top dose mostly 46.1 µM), for inactives: top-dose activity change, negative = cytotoxicity, hits mostly cytotoxic. 410,000 compounds, 0.76% hits. AID 588856, 2011; note: potency is the fitted concentration of half-maximal effect
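CellTiter-Glo luminescence gave cytotoxicity after 18 hours at 37 degrees C. The cells were HepG2 CAGA-GFP in 1% FBS DMEM, stimulated with 500 pg/mL TGF-beta after compound addition. %Activity was normalised to no-cell wells (complete cell-killing) and DMSO (no toxicity), and curves were fitted and classified.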
TGFb SMAD3 inh – qHTS for Inhibitors of TGF-b; HepG2 CAGA-GFP TGF-b/SMAD3 reporter, GFP fluorescence, 18 h; TGF-beta stimulated, 500 pg/mL final; Potency, µM (highest dose often 46.1 µM), for inactives: at the highest dose activity, negative = inhibition, most hits filed as inhibitors; 410,000 compounds, 1.2% hits; note: potency is the fitted concentration of half-maximal effect; % is set by controls: 0 for no effect and ±100 for the full control effect; nearly all actives have a fitted effect of over 65% in size
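Per well, imaged GFP fluorescence of HEPG2 CAGA-GFP cells gives the signal; cells get compound, then TGF-beta (500 pg/mL final), 18 h at 37 degrees C; %Activity versus -TGF-beta and +DMSO controls.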
ATXN2 expr inh – Primary qHTS for Inhibitors of ATXN expression | AID 1745845, 2022 | Potency, µM (highest dose often 57 µM), for the others: at the highest dose activity change, negative = inhibition, usual class: inhibitors | 360,000 compounds, 0.72% hits | HEK-293 ATXN2-luciferase reporter, luminescence, 24 h; note: potency is the fitted concentration of half-maximal effect; % is set by controls: 0 for no effect and ±100 for the full control effect; nearly all actives have a fitted effect of over 55% in size
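qHTS (up to 57 uM final) was run with 24 h compound exposure of reporter cells at 37 °C. Each well was multiplexed: SteadyGlo luminescence measured ATXN2-luciferase expression after a fluorogenic Gly-Phe-AFC viability readout (25 uM final).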
D3 ag – qHTS of D3 Dopamine Receptor Agonist: qHTS; D3R DiscoveRx beta-arrestin cells, luminescence, 90 min; max activation, %; 410,000 compounds, 0.58% hits; in the data active = max activation above about 30%; note: 0% is about no effect
Target sequence (P35462 whole entry, looked up): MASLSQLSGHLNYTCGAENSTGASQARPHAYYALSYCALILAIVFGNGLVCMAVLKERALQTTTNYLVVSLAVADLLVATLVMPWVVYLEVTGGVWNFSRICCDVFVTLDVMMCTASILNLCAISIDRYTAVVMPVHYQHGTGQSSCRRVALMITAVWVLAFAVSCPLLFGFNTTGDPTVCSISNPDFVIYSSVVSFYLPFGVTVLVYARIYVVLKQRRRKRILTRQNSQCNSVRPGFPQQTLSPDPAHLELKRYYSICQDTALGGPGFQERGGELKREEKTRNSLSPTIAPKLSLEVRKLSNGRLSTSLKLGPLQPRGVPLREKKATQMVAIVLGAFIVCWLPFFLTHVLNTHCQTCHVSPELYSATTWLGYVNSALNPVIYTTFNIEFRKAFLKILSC
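Cells at 1500/well, incubated overnight, then treated with pinned compounds (dopamine as control) for 90 min at 37 degrees C. DiscoveRx reagent added for 30 - 60 minutes at room temperature; luminescence read.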
DRD3 antagonist – qHTS of D3 Dopamine Receptor Antagonist: qHTS | D(3) dopamine receptor (Homo sapiens), P35462 | D3R cells, DiscoveRx beta-arrestin luminescence, antagonist mode; active compounds read low | max response, negative = inhibition, % | 360,000 compounds, 2.5% hits; in the data active = max response below about -50%; inconclusive = no clear call, values can overlap the other calls; note: % is set by controls: 0 for no effect and ±100 for the full control effect
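Cells expressing the human receptor were seeded at 1500 cells/well, incubated overnight at 37 degrees C in 5% CO2, then exposed to library compounds with dopamine controls for 90 minutes at 37 degrees C before luminescent detection.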
An asterisk follows results filed as active; i = inactive; ? = inconclusive; . = not tested or not shown; ! = not active in a repeat. Unless noted, calls come from the whole dose curve; as a rule, active = well fitted curve in the direction sought with a large enough effect; inconclusive = small, poorly fitted or top-dose-only effect, or another doubt; inactive = no such curve, though single readings can be large; an effect the other way counts as inactive or inconclusive.

SMILES	S2 tox	HepG2 viability	TGFb SMAD3 inh	ATXN2 expr inh	D3 ag	DRD3 antagonist
O=C(CCN1C(=O)COc2ccccc21)NCCN1CCN(c2ccccc2F)CC1	i	0%	1%	6%	-18	-64*
OCCNCCCOc1ccc(Cl)cc1Br	i	-62%	12%	-15%	-4	-64*
COC(=O)c1ccccc1-c1cc(C)cc2c1OC(CNC(=O)c1cnc(C)cn1)C2 (stereo not given)	i	.	.	.	.	.
COc1ccc(NC(=O)COc2ccc(-c3nn(C)c(=O)c4ccccc34)cc2)cc1	i	-22%	-21%	-31%	-8	-18
Cc1ccc2nc(CSc3nc(C)ccc3C#N)[nH]c2c1	.	-50%	-1%	2.2µM*	-22	6
FC(F)(F)c1ccccc1Cc1c(-c2cccc(Cl)c2)nc2ccc(Cl)cn12	i	-4%	-18%	31%	57*	-15
COc1cc2ncnc(NCc3ccccc3)c2cc1OC	i	5%	-8%	-10%	2	5
Cc1cc(NCc2ccccn2)n2ncc(-c3ccccc3)c2n1	i	-41%	?	11%	-8	-2
CC(=O)N=c1sc(S(N)(=O)=O)nn1C	i	9%	-2%	2%	-91	-121*
Cc1nnc(N/N=C/c2cccc(OCc3ccc(Cl)c(Cl)c3)c2)n1N	?	-104%	22µM*	11%	-7	-17
CCS(=O)(=O)Nc1cc(C(=O)N2CCCN(C=O)CC2)c2c(c1)nc(-c1ccccc1)n2C	i	.	.	.	.	.
COc1cc(/C=N/NC(=O)c2cnn3c(C)cc(-c4ccccc4)nc23)ccc1O	i	8%	11%	-18%	47*	0
CCCC(=O)NNC(=O)CCC(=O)Nc1ccccc1Cl	i	-14%	-8%	2%	2	4
Cc1ccc(NC(=O)NCCN2CCN(c3ccccc3)CC2)cc1Cl	i	-8%	8%	12%	-7	-71*
CC(C)C[C@H]1CN=C(Nc2ccccc2)N1CCCC1CCCC1	?	-99%	?	?	-20	-51*
CCCOc1ccc(CCc2n[nH]c(=S)n2Cc2ccccc2)cc1	i	-52%	?	-30%	0	-55*
O=C(CCS(=O)(=O)c1nc(-c2cccs2)cc(C(F)(F)F)n1)Nc1cccc(O)c1	.	-93%	?	.	-25	.
Cc1cc2c(n1-c1ccc(C(=O)NCCc3ccc(Cl)cc3)cc1)CCC(C)C2 (stereo not given)	?	-29%	2%	?	6	.
Cc1cc(=O)oc2cc(OCC(O)CN3CCN(c4ccccc4)CC3)ccc12 (stereo not given)	i	-3%	4%	-4%	37*	0
Cc1ccc(C(C)OC(=O)C2(C)CCC(C(=O)O)C2(C)C)cc1 (stereo not given)	i	.	.	14%	.	.
N=C1/C(=C/c2cccn2-c2ccc([N+](=O)[O-])cc2)C(=O)N=C2SC=CN12	i	2%	3%	-4%	4	29
C=CC[C@H](CC(=O)N(CCO)Cc1ccccc1)C(=O)N[C@H](COC(=O)[C@@H](CC=C)Cc1ccc(F)cc1)C(C)(C)C	.	0%	?	?	-21	-13
CCOc1ccc(NC(=O)CSC2=Nc3ccccc3C3=NC(CC(=O)NCc4ccccc4OC)C(=O)N23)cc1 (stereo not given)	.	-2%	1%	.	-21	.
CCCCCCSc1cccc(-c2nc3ccccn3c2NCc2ccccc2)c1	?	-29%	?	-13%	96*!	178
O=C(NC(c1ccc(Cl)cc1)c1ccsc1)C1CCN(Cc2cccc(C(F)(F)F)c2)CC1 (stereo not given)	i	-38%	0%	-15%	-21	-93*
SMILES	S2 tox	HepG2 viability	TGFb SMAD3 inh	ATXN2 expr inh	D3 ag	DRD3 antagonist
CCC1CCCCN1Cc1cn2c(-c3ccc(Br)cc3)nnc2s1 (stereo not given)	i	-24%	5%	3%	-3	.
COC(=O)c1ccc(C)c(N(CCO)CCO)c1	i	8%	2%	-2%	36*	-6
Cc1ccc(N2C(=O)CCSC23C(=O)N(Cc2ccc(F)cc2)c2ccccc23)cc1 (stereo not given)	.	-63%	?	.	2	.
CCC1(C2CCN(Cc3cc4ccccc4o3)CC2)NC(=O)N(CC2COc3ccccc3O2)C1=O (stereo not given)	i	.	.	.	.	.
Cc1cc(Cl)ccc1OCC(=O)OC(C)C(=O)NC(N)=O (stereo not given)	i	-3%	6%	-1%	46*	-15
CCc1cccc(C)c1Nc1c(-c2ccc(N(C)C)cc2)nc2cnccn12	?	16µM*	16µM*	?	8	.
Cc1cc2oc(C(=O)Nc3ccc(S(=O)(=O)N(C)c4ccccc4)cc3)cc(=O)c2cc1C	i	-1%	-19%	2%	7	.
Cc1ccc(NC(=O)Nc2nnc(SCC(=O)N3CCCCC3)s2)cc1	.	-8%	-3%	.	6	.
COc1ccc(NC(=O)c2cc(C3CCCCN3C(=O)C3CCCCC3)on2)c(C)c1 (stereo not given)	i	-7%	-22%	-7%	0	-15
C(=C\c1ccnc2ccccc12)/c1ccc(N2CCNCC2)cc1	.	-49%	?	.	.	.
CCn1c(CC(=O)Nc2ccc(Cl)c(Cl)c2)nnc1SCc1ccc(Cl)cc1	i	5%	32%	-5%	-13	26
C/C(=N\NC(=O)c1ccc(Cl)cc1)c1ccccn1	?	-24%	2µM*	?	-35	-106*
COc1ccc(-c2cc3ccccc3n2CC(O)CNCCO)cc1 (stereo not given)	i	-9%	9%	-19%	-10	0
CCSc1nsc(NC(=O)Nc2cccc(OC)c2)n1	i	-30%	22µM*	-27%	3	10
O=C(C[N+]12CN3CN(CN(C3)C1)C2)c1ccc(O)c(O)c1	.	-21%	9%	.	.	.
CCN(c1ccc(C)cc1C)S(=O)(=O)c1nnc(NC(=O)c2ccccc2OC)s1	.	-34%	-1%	.	-11	.
